POLH inh – qHTS for Inhibitors of Polymerase Eta; recombinant Pol eta, fluorescent DNA replication assay; Potency, µM (top dose mostly 114 µM), inactives show at the highest dose activity change, negative = inhibition, hits mostly inhibitors; 390,000 tested, 1.2% active; AID 588591, 2011; note: % is set by controls: 0 for no effect and ±100 for the full control effect
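Pol eta at 10 nM preincubated with compounds 15 min at room temperature; reaction started with fluorescent substrate (50 nM final) and read kinetically at 0 and 10 min.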
POLI inh – qHTS for Inhibitors of Polymerase Iota; DNA polymerase iota (Homo sapiens), Q9UNA4; Pol iota fluorescent replication assay, 10 min; Potency, µM (highest dose often 115 µM), without a hit: at the top dose activity, negative = inhibition, hits mostly inhibitors; 390,000 tested, 1% active; AID 588590, 2011
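Fluorescent replication assay read twice, at 0 min and 10 min after adding 50 nM (final) substrate. Enzyme (10 nM) and compounds were first incubated 15 min at room temperature; enzyme-free buffer wells were negative controls.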
TDP1 block – qHTS Assay for Inhibitors of Tyrosyl-DNA Phosphodiesterase (TDP1). Tyrosyl-DNA phosphodiesterase 1 (Homo sapiens), Q9NUW8. recombinant TDP1, AlphaScreen DNA substrate cleavage. Potency, µM (doses to about 130 µM), without a hit: at the top dose activity change, negative = inhibition, usual class: inhibitors. 350,000 tested, 0.28% active. AID 485290, 2010; note: % is set by controls: 0 for no effect and ±100 for the full control effect; nearly all actives have a fitted effect of over 40% in size
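Steps: enzyme plus compound, 15 min RT; add biotin/phosphotyrosine-FITC oligonucleotide (15 nM final), react 5 min; add donor/acceptor beads (10 ug/ml final), 10 min; read AlphaScreen. Tdp1 at 1 nM final.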
POLB inh – qHTS Assay for Inhibitors of DNA Polymerase Beta | Pol beta primer extension/strand displacement, fluorescence kinetic | Potency, µM (highest dose often 114 µM), inactives show at the highest dose activity change, negative = inhibition, usual class: inhibitors | 340,000 tested, 1.3% active | AID 485314, 2010; note: % is set by controls: 0 for no effect and ±100 for the full control effect
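Kinetic readout of DNA synthesis with strand displacement by Pol beta. Compound and 10 nM enzyme sit 15 min at room temperature; 50 nM substrate starts the reaction, read immediately and at 10 min.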
Pol kappa inh – qHTS for Inhibitors of Polymerase Kappa | Potency, µM (top dose mostly 107 µM), inactives show top-dose activity, negative = inhibition, usual class: inhibitors | 400,000 tested, 0.53% active | purified Pol kappa, fluorescent DNA synthesis assay, 10 min | DNA polymerase kappa (Homo sapiens), Q9UBT6; note: % is set by controls: 0 for no effect and ±100 for the full control effect
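Fluorescent qHTS in 1536-well format: enzyme (10 nM) and compound sat 15 min at room temperature before 50 nM substrate (final) was added. Signal taken at 0 and 10 min; no-enzyme buffer wells were negative controls.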
FEN1 inhibitor – qHTS Assay for the Inhibitors of Human Flap endonuclease 1 (FEN1); Recombinant FEN1 flap cleavage, fluorescence, 15 min; 390,000 tested, 0.35% active; AID 588795, 2011; Potency, µM (series often up to 114 µM), for the others: at the highest dose activity change, negative = inhibition, actives largely listed as inhibitors; P39748; note: % is set by controls: 0 for no effect and ±100 for the full control effect; nearly all actives have a fitted effect of over 65% in size
Target sequence (P39748 whole entry, looked up): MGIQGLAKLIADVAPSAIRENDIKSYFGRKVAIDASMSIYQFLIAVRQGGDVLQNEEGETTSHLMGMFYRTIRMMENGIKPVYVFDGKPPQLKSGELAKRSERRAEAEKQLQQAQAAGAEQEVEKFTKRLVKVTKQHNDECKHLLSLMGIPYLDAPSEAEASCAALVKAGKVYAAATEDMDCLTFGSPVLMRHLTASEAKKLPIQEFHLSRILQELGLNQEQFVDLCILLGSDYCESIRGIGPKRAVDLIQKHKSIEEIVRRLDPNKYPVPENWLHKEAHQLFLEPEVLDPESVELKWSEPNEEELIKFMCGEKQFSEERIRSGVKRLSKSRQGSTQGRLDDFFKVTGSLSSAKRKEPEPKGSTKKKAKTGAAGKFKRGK
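Recombinant FEN1 (10 nM) was preincubated with pin-transferred compounds for 15 min at room temperature, then flap DNA substrate (50 nM final) was added. Plates were read at 0 and 15 min, and normalized concentration–response data were fitted to a four-parameter Hill equation.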
TbPGK inh – qHTS for inhibitors of Phosphogylcerate Kinase: Hit Validation Screen; AID 686980, 2013; 500 tested, 79% active; TbPGK coupled GAPDH assay, Kinase-Glo luminescence; Potency, µM (top dose mostly 57.5 µM), for inactives: at the highest dose activity change, negative = inhibition, most hits filed as inhibitors; shares compounds with Pol kappa inh; note: % is set by controls: 0 for no effect and ±100 for the full control effect; nearly all actives have a fitted effect of over 65% in size
Pol iota confirm – qHTS for Inhibitors of Polymerase Iota: Confirmatory Assay for Cherry-picked Compounds. shares compounds with Pol kappa inh. Pol iota primer extension, TAMRA/BHQ fluorescence. Potency, µM, hits mostly inhibitors. 1,500 tested, 77% active
An asterisk follows results filed as active; ? = inconclusive; nt = no result shown; [ ] = remark or other dose. An excerpt weighted towards active compounds, which were near 2.4% of everything screened. Calls come from the whole dose curve; as a rule, active = well fitted curve in the direction sought with a large enough effect; inconclusive = small, poorly fitted or top-dose-only effect, or another doubt; inactive = no such curve, though single readings can be large; an effect the other way counts as inactive or inconclusive. Potency is the fitted concentration of half-maximal effect.

SMILES	POLH inh	POLI inh	TDP1 block	POLB inh	Pol kappa inh	FEN1 inhibitor	TbPGK inh	others
O=C(N/N=C/c1ccco1)c1cc(Br)ccc1OCc1ccccc1	1%	9%	5%	-9%	4%	10%	nt
O=C1c2ccccc2-c2nnc(-c3ccc(F)cc3)cc21	-14%	?	-8%	22%	-7%	2%	nt
COc1cc(/C=C2/C(=O)N(c3ccc(C)c(C)c3)N=C2C)cc([N+](=O)[O-])c1O	-15%	-12%	nt	6%	13%	1%	nt
COCCC(=O)N1CCC(Oc2ccc(C(=O)NCc3ncc(C)[nH]3)cc2)CC1	-3%	24%	2%	16%	-13%	-1%	nt
O=C1C=CC(=O)c2c(O)c(CO)c(CO)c(O)c21	1µM*	3.2µM*	nt	nt	3.5µM*	16µM*	8.2µM*
COc1nc(-c2ccc(C)cc2)ccc1-c1noc(-c2ccc(C(C)(C)C)cc2)n1	-7%	?	0%	19%	-18%	-15%	nt
Cc1ccc(/C=N/N2CCN(c3ccc(Cl)cc3)CC2)o1	5%	0%	4%	1%	-2%	4%	nt
Cc1ccc(C(=O)N2CCC(N3CCN(Cc4ccc(F)cc4)C(=O)C3=O)CC2)cc1	-17%	2%	8%	1%	17%	-8%	nt
COc1ccccc1C(=O)Nc1nc2ccccc2[nH]1	-18%	3%	-5%	24%	-2%	-1%	5.8µM*
Nc1nonc1-c1nc2ccccc2n1CC(=O)Nc1ccccc1	12%	18%	nt	-8%	-16%	3%	nt
Cc1csc2c(=O)sc(NC(=O)c3cccs3)nc12	?	?	-4%	?	6%	?	26µM*
O=C(Nc1ccc2oc(=O)ccc2c1)c1ccc(-c2cccc([N+](=O)[O-])c2)o1	32µM*	47%	0%	2.8µM*	-9%	?	nt	Pol iota confirm=21*
Cc1cc(C)cc(OCC(=O)Nc2c(C)ccc3nsnc23)c1	-10%	-13%	2%	7%	-23%	-9%	nt
NC(=O)N/N=C/c1cccc(OCc2ccc(F)cc2)c1	-20%	60%	0%	-25%	7%	-5%	nt
Fc1ccccc1Nc1nc2ccccc2o1	0%	9%	nt	0%	-6%	-3%	18µM*
O=C(COC(=O)c1ccc(Br)o1)NCc1ccc(F)cc1	-3%	-16%	0%	nt	-5%	-14%	nt
O=C(O)CCCN1C(=O)/C(=C/c2ccc(-c3nc4ccccc4s3)o2)SC1=S	3.2µM*	?	-3%	13µM*	50µM*	-20%	?
O=C(COC(=O)CNC(=O)c1ccccc1)Nc1cc(C(F)(F)F)ccc1Cl	nt	nt	-1%	nt	nt	nt	nt
Cc1ccn2c(=O)nc(SCC(=O)NC3CCCCC3)nc2c1	-6%	28%	nt	nt	4%	-9%	nt
COc1ccc(NC(=O)CSc2nc3nc(C)c(Cc4ccc(C)cc4)c(C)n3n2)cc1OC	-16%	17%	8%	4%	-9%[60.1 µM]	-3%	nt
O=C(NNC(=O)c1cc(-c2ccncc2)nc2ccccc12)c1ccccc1O	-9%	?	-7%	nt	-18%	-2%	nt	Pol iota confirm=38*
O=C(CCS(=O)(=O)c1ccc(Br)cc1)NCc1ccco1	?	26%	nt	?	-2%	-2%	16µM*
CCCC(=O)NC1=C(Cl)C(=O)c2ccccc2C1=O	?	6.3µM*	nt	nt	-6%	-33%	nt	Pol iota confirm=67*
O=C(COC(=O)c1cc(-c2ccccc2)nc2c(Cl)cccc12)c1ccc(F)cc1	-4%	10%	nt	0%	-3%	-3%	nt
O=C(OCCC12CC3CC(CC(C3)C1)C2)c1ccc(NCc2cc(O)ccc2O)cc1	?	79µM*	nt	nt	79µM*	?	16µM*
SMILES	POLH inh	POLI inh	TDP1 block	POLB inh	Pol kappa inh	FEN1 inhibitor	TbPGK inh	others
COc1cc(SC)ccc1C(=O)NNC(=O)c1cc(C)oc1C	-17%	91%	0%	nt	-7%	-3%	13µM*
CC(C)CN(CC(C)C)c1ccc(/C=C/c2ccnc3ccccc23)cc1	nt	18%	nt	nt	1%	-6%	nt
COc1ccc(OC)c(-c2c3cc(O)c(=O)cc-3oc3cc(O)c(O)cc23)c1	nt	?	9%	45µM*	?	13µM*	0.37µM*
COc1cc(/C=C/[N+](=O)[O-])ccc1OC(=O)/C=C/c1ccc(F)cc1	-14%	171%	nt	-14%	-15%	1%	nt
CCOc1cccc(C(=O)Nc2ccc(NC(=O)c3ccccc3)c(C)c2)c1	-16%	44%	nt	9%	-9%	0%	nt
Fc1cccc(/C=N/Nc2nccnc2Cl)c1	-8%	7%	5%	7%	-3%	-10%	16µM*
COc1ccc(-n2nnc3c(=O)n(CC(=O)Nc4ccc5c(c4)OCCO5)cnc32)cc1OC	25µM*	18%	nt	?	-1%	0%	nt	Pol iota confirm=67*
C#CCOCCOCCOCCNc1nc(N2CCN(C(=O)Cn3cc(CCCCN)nn3)CC2)nc(N2CCN(C(=O)[C@H](C)n3cc(CCC(=O)O)nn3)CC2)n1	-10%	19%	nt	nt	16%	6%	nt
O=C(CCNC(=O)c1ccccc1Cl)NCc1cccnc1	8%	9%	nt	nt	-1%	0%	nt
COc1cc(SC)ccc1C(=O)Nc1nc2ccccc2[nH]1	-18%	-1%	6%	-8%	-3%	4%	3.3µM*
CN(C)c1ccc(Nc2ncnc3sc4c(c23)CCCC4)cc1	-12%	21%	16%	-1%	-1%[60.1 µM]	-4%	nt
Cc1cc(N(C)C)ccc1[N+](=O)[O-]	-17%	-14%	5%	15%	1%	0%	nt
CCOC(=O)C(=O)Cc1cccnn1	2.8µM*	?	nt	nt	?	-8%	13µM*
COc1cccc2c(C)nc(Nc3nc(CSc4nnc(C)s4)cc(=O)[nH]3)nc12	-5%	?	0%	-1%	-8%	50µM*	nt	Pol iota confirm=?

High-throughput results as filed in PubChem.
